Test results as given in PubChem BioAssay (NCATS).
Records with an inconclusive call do not appear. Values without a mark were called inactive. Activity calls are given as the source filed them. Calls come from the whole dose curve; as a rule, active = well fitted inhibition curve with a large enough effect; inconclusive = small, poorly fitted or top-dose-only effect; inactive = no such curve, though single readings can be large or run the other way.

biological target: Tumor susceptibility gene 101 protein (Homo sapiens) (UniProt Q99816); experiment: qHTS Assay for Iinhibitors of HIV-1 Budding by Blocking the Interaction of PTAP/TSG101: Hit Validation (AID 651600); conditions: PTAP peptide/TSG101 UEV interaction, biochemical assay; series mostly up to 57.5 µM; activity change, negative = inhibition: at the top concentration; note: nearly all actives have a fitted effect of over 70% in size; for activity change, negative = inhibition: % is set by controls: 0 for no effect and ±100 for the full control effect
Sequence (Q99816 whole entry, looked up, the tested form may be a part): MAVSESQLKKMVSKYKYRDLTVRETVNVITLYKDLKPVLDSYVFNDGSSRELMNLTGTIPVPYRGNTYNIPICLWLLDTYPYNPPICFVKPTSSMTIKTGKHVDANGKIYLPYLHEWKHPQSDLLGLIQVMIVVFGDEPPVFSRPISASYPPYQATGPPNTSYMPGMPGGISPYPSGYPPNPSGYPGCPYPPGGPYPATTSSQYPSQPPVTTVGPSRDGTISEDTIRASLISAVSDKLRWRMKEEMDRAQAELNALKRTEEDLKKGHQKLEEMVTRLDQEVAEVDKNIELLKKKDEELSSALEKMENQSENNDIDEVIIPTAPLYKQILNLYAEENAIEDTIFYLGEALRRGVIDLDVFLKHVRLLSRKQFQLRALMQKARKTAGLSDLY
Outline: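 Fluorescence polarization binding assay: Tsg101 binding domain (10 uM) mixed with compounds and FITC-labeled PTAP peptide (50 nM) in HEPES pH 7.5, 0.15 M NaCl, 0.01% Tween 20, EDTA, TCEP; 20 min at r.t.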
Potency is the fitted concentration of half-maximal effect.

Row | Compound | Potency | activity change, negative = inhibition [%]
1 | CCN1C(=O)c2cccc3c(N)ccc(c23)C1=O | 2.06 µM (active) | –
2 | O=C1c2cccc3c(O)ccc(c23)C(=O)N1Cc1ccccc1 | 2.59 µM (active) | –
3 | CCOC(=O)c1cnc2ccc(OC)cc2c1Nc1ccc(N2CCN(C)CC2)cc1 | – | -2.48
4 | Nc1ccc(-c2c3ccc(=O)cc-3oc3cc(O)ccc23)cc1C(=O)O | 23.1 µM (active) | –
5 | CCNc1ccc2noc3c2c1C(=O)c1ccccc1-3 | 3.26 µM (active) | –
6 | O=C1c2cccc3c(O)ccc(c23)C(=O)N1Cc1ccco1 | 1.46 µM (active) | –

biological target: Rap guanine nucleotide exchange factor 3 (Homo sapiens) (UniProt O95398); experiment: Confirmatory qHTS for antagonist of cAMP-regulated guanine nucleotide exchange factor 3 (EPAC1) (AID 1645880); conditions: EPAC1 Rap1B-BODIPY-GDP exchange, fluorescence; activity, negative = inhibition: at 115 µM (top of the series); note: nearly all actives have a fitted effect of over 55% in size;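 for activity, negative = inhibition: plate controls were DMSO only for no effect and full effect of the ATA control for full effect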
Sequence (O95398 whole entry, looked up): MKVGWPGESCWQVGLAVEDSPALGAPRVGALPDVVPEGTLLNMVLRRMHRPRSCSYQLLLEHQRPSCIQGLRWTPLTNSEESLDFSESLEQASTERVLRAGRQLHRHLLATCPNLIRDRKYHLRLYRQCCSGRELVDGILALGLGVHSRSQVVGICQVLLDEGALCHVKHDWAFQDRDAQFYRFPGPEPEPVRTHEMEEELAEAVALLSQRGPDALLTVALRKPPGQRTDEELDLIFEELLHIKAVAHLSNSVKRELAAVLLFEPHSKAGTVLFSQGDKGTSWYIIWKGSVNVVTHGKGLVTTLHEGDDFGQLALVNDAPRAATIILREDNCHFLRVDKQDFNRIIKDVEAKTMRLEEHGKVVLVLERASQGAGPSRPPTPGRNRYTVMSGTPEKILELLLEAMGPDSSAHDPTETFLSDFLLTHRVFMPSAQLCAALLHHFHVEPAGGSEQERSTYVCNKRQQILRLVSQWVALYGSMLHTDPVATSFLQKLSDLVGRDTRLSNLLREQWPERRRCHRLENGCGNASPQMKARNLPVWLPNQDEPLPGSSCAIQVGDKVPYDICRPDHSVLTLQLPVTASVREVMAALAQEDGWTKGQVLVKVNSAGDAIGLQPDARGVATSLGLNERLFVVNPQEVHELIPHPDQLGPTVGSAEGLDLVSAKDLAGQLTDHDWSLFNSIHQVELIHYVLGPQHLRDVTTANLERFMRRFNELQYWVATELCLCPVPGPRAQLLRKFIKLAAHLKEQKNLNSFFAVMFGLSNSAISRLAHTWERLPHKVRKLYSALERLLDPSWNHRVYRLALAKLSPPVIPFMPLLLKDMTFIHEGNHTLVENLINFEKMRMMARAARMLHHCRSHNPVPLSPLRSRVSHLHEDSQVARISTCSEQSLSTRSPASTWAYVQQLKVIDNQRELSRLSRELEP
Outline: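 Released BODIPY-GDP fluoresces less than Rap1-bound BODIPY-GDP; the signal is followed at 480/540 nm at 5-min intervals over 30 min, after 5 min at room temperature. Reactions contain 100 nM EPAC1, 250 nM RAP1B-BODIPY-GDP and 50 uM GDP; results are normalized to ATA and DMSO.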

Row | Compound | activity, negative = inhibition [%] | Potency
7 | CC(=O)c1cccc(NC(=O)c2c(-c3ccccc3)c(-c3ccccc3)nn(C)c2=O)c1 | -36 | –
8 | COc1cc(NC(=O)c2cnc(N)s2)cc(C(=O)Nc2cccc(C(F)(F)F)c2)c1 | – | 12.6 µM (active)
9 | CCC(Oc1ccccc1)C(=O)Nc1ccccc1N1CCCCC1 (stereo unspecified) | -25.8 | –
10 | COc1cc(OC)c(-c2c3cc(O)c(=O)cc-3oc3cc(O)c(O)cc23)cc1OC | 195 | –
11 | CCC(=O)NC(c1ccc(C)cc1)c1ccc2cccnc2c1O (stereo unspecified) | -11.8 | –
12 | CCOc1ccc2oc(C(=O)N(C)CC(=O)Nc3ccc(OCC)c(OCC)c3)c(C)c2c1 | -25.7 | –
13 | CCN1C(=O)c2cccc3c(N)ccc(c23)C1=O | 237 | –
14 | CC(C)c1ccc(NC(=O)COC(=O)C2=COCCO2)cc1 | -15.2 | –
15 | O=C1c2cccc3c(O)ccc(c23)C(=O)N1Cc1ccccc1 | 288 | –
16 | Cc1cc(C(=O)Nc2ccon2)c(C)o1 | -16.8 | –
17 | COc1ccc(CCNc2oc(-c3ccc(C)cc3)nc2C#N)cc1OC | -18.8 | –
18 | Cc1ccc([N+](=O)[O-])cc1S(=O)(=O)N1CCC(C)CC1 | -18.6 | –
19 | C=CCn1c(SCC(=O)NC(N)=O)nnc1-c1cc2c(s1)CCC(CC)C2 (stereo unspecified) | -29.2 | –
20 | CN1CCN(C2=CC3=CC(=C(C#N)C#N)CCC3CC2)CC1 (stereo unspecified) | 379 | –
21 | Cc1cc(Nc2ncc(Cl)cc2Cl)n(-c2ccccc2C)n1 | -29.8 | –
22 | Cn1cc(C(CO)Cc2ccccc2)c2ccccc21 (stereo unspecified) | -17.1 | –
23 | CCOC(=O)c1cnc2ccc(OC)cc2c1Nc1ccc(N2CCN(C)CC2)cc1 | -26.7 | –
24 | O=C(O)c1ccc2c(c1)C(=O)N(c1ccc(/C=C/C(=O)c3ccccc3)cc1)C2=O | – | 39.8 µM (active)
25 | CCOc1cc(/C=C(\C#N)C(=O)Nc2cccc(C(=O)O)c2)cc(Br)c1OC(=O)c1ccc(OC)cc1 | – | 42.6 µM (active)
26 | COc1ccc(C(CC(=O)N2CCCC2)c2ccc(F)cc2)cc1 (stereo unspecified) | -26.9 | –

Row | Compound | activity, negative = inhibition [%] | Potency
27 | Cc1ccc(S(=O)(=O)N2[C@@H](c3ccccc3)C(C(=O)O)=CC[C@H]2c2ccc(C(C)C)cc2)cc1 | – | 75.7 µM (active)
28 | COc1cccc(C(=O)C(CCC#N)c2ccccc2)c1 (stereo unspecified) | -15.9 | –
29 | Nc1ccc(-c2c3ccc(=O)cc-3oc3cc(O)ccc23)cc1C(=O)O | 356 | –
30 | Cc1ccc(C)c(NC(=O)COC(=O)COc2cccc3c2OC(C)(C)C3)c1 | -18.6 | –
31 | COc1ccc(N2CCOCC2)c(NC(=O)c2cccc3ccccc23)c1 | -17.5 | –
32 | Cc1ccc2oc(=O)n(CCCOc3ccccc3Cl)c2c1 | -27.7 | –
33 | O=C1C(Cc2ccccc2)SC(=Nc2ccccc2)N1c1ccccc1 (stereo unspecified) | -24.6 | –
34 | CCNc1ccc2noc3c2c1C(=O)c1ccccc1-3 | 123 | –
35 | O=S(=O)(O)c1ccc(N=NNc2ccc(Br)cc2)cc1 | -23.9 | –
36 | Cc1csc(N=Nc2ccc(N(C)C)cc2)[n+]1[O-] | – | 67.5 µM (active)
37 | CCC(=O)N1c2ccc(S(=O)(=O)NCCc3ccc(C)cc3)cc2CC1C (stereo unspecified) | -20.7 | –
38 | CC(=O)/C(C#N)=C1\NC(=O)C(Cc2cc(Cl)ccc2Cl)S1 (stereo unspecified) | – | 44.7 µM (active)
39 | CCC1=NN(C(=O)c2ccc(Br)cc2)C(O)(c2ccccc2)C1 (stereo unspecified) | -22.4 | –
40 | O=C(C1CC1)N1CCN(c2ccc([N+](=O)[O-])cc2-n2cccc2)CC1 | -17.6 | –
41 | CCOc1nc(C)cc(C)c1S(=O)(=O)c1cccc(Cl)c1 | -15.9 | –
42 | Cc1cc(OC(C)C(=O)NCc2ccccn2)c2c(C)c(Cc3ccccc3)c(=O)oc2c1 (stereo unspecified) | – | 47.8 µM (active)
43 | O=C1c2cccc3c(O)ccc(c23)C(=O)N1Cc1ccco1 | 220 | –
44 | Cc1ccc(CNC(=O)c2c[nH]n3c(=O)c(Cc4ccc(F)cc4Cl)c(C)nc23)cc1 | – | 67.5 µM (active)
45 | O=[N+]([O-])c1ccc(N/N=C2/CCCCC2c2ccccn2)cc1 (stereo unspecified) | -19.7 | –
46 | CCOc1cc(/C=C2/SC(=S)NC2=O)ccc1OC(=O)c1ccco1 | – | 37.9 µM (active)
